# Experimental data as given in PubChem BioAssay (NCATS).
# A number with no mark means an inactive call. Records with an inconclusive call do not appear. A call without a number means that no potency is given here. Active and inactive are the calls of the source. Unless noted, the call rests on the fitted dose curve; in most records, active means well fitted curve in the direction sought with a large enough effect; inconclusive means small, poorly fitted or top-dose-only effect, or another doubt; inactive means no such curve, though single readings can be large; an effect the other way counts as inactive or inconclusive.
# Legend:
# [1] = qHTS assay to identify small molecule inhibitors of chordoma cells - UCH-2 (AID 1259356); further: series mostly up to about 46 µM
# [2] = P-glycoprotein substrates identified in KB-8-5-11 adenocarcinoma cell line, qHTS therapeutic library screen (AID 1346987); further: nearly all actives have a fitted effect of over 65% in size; further: potency means the concentration at half of the fitted maximal effect
# Outline: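 KB-8-5-11, a colchicine-selected P-gp-overexpressing KB-3-1 subline, was grown without colchicine for the assay. Cells were seeded at 500 cells/well, dosed in concentration-response and incubated 72 h at 37 degree C, 5% CO2. Viability was read by CellTiter-Glo luminescence.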
# [3] = Natriuretic polypeptide receptor (hNpr1) antagonism - Pilot counterscreen GloSensor control cell line (AID 1347045; calls by dose curve; further: series mostly up to about 38 µM)
# Outline: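 HEK293 cGMP GloSensor cells preloaded 2 h with 2% GloSensor reagent, then compound 30 min before baseline luminescence read. Stimulated with 50 uM sodium nitroprusside, 20 min at room temperature, then read again; counterscreen for Npr1 antagonism.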
# [4] = target: Atrial natriuretic peptide receptor 1 (Homo sapiens) (UniProt P16066); test: Natriuretic polypeptide receptor (hNpr1) antagonism - Pilot screen (AID 1347049; calls by dose curve;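 further: agonist-evoked cGMP luminescence read 20 min after hNppA addition; series mostly up to about 58 µM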)
# Outline: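 HEK293 cells co-expressing hNpr1 and the GloSensor pGS-40F cGMP luciferase sensor were preloaded with 2% GloSensor reagent for 2 h. Compounds were added for 30 min at room temperature, then cells were stimulated with 0.1 nM hNppA for 20 min before luminescence readout.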
# [5] = target: Atrial natriuretic peptide receptor 2 (Homo sapiens) (UniProt P20594); test: Natriuretic polypeptide receptor (hNpr2) antagonism - Pilot subtype selectivity assay (AID 1347050; calls by dose curve; further: potency means the concentration at half of the fitted maximal effect)
# Outline: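 cGMP-sensor HEK293/hNpr2 cells; 2% GloSensor reagent 2 h RT; compounds 30 min; baseline luminescence read; 1 nM hNppC agonist 20 min RT; final luminescence read by CCD camera. Antagonism = reduced post-agonist signal.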
# [6] = NS1 protein of Zika virus - qHTS assay to identify small molecule inhibitors in human HEK 293 cells (AID 1347053); further: series mostly up to about 46 µM; nearly all actives have a fitted effect of over 55% in size
# Outline: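 HEK 293 cells, seeded 20 h at 37 C, were pretreated with compound 1 h, then infected with ZIKV MR766 (MOI = 0.5) for 24 h. NS1 was read by TR-FRET with two anti-NS1 antibodies, normalized to uninfected and infected wells.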
# [7] = target: T1, Tyrosine-protein phosphatase non-receptor type substrate 1 (Homo sapiens) + Leukocyte surface antigen CD47 (Homo sapiens) (UniProt P78324+Q08722); test: CD47-SIRPalpha protein protein interaction - LANCE assay qHTS validation (AID 1347057; active means well fitted curve in the direction sought with a large enough effect in the signal ratio, with a control signal flat, not every such curve was filed as active; the % refers to the signal ratio; further: series mostly up to about 38 µM)
# Outline: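 First, His-tagged CD47 and Eu-labelled anti-His antibody met the compound for 30 min; next, site-specifically biotinylated SIRPalpha was added for 30 min; finally streptavidin-APC was added before reading the TR-FRET ratio.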
# [8] = target: T1, Tyrosine-protein phosphatase non-receptor type substrate 1 (Homo sapiens) + Leukocyte surface antigen CD47 (Homo sapiens); test: CD47-SIRPalpha protein protein interaction - HTRF assay qHTS validation (AID 1347058; active means well fitted curve in the direction sought with a large enough effect in the signal ratio, not every such curve was filed as active; the % refers to the signal ratio; further: series mostly up to about 38 µM)
# Outline: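 TR-FRET read (Ch1/Ch2 ratio) of soluble extracellular CD47 and Avi-biotinylated SIRPalpha domains in PBS pH 7.4 with 0.05% IGEPAL; 7-point compound titration. Sequential 30 min room-temperature steps; non-biotinylated SIRPalpha as control inhibitor.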
# [9] = target: T1, Tyrosine-protein phosphatase non-receptor type substrate 1 (Homo sapiens) + Leukocyte surface antigen CD47 (Homo sapiens); test: CD47-SIRPalpha protein protein interaction - Alpha assay qHTS validation (AID 1347059);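 further: bead proximity luminescence from CD47 binding SIRPalpha after compound preincubation with SIRPalpha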
# Outline: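 Soluble extracellular domains: Avi-tag biotinylated SIRPalpha (25 nM) preincubated 30 min RT with compound, then 6His-CD47 (12.5 nM) 30 min; Ni-NTA acceptor and streptavidin donor beads (10 ug/mL) 30 min, AlphaScreen read. PBS pH 7.4, 0.05% IGEPAL.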
# [10] = target: Parathyroid hormone/parathyroid hormone-related peptide receptor (Homo sapiens) (UniProt Q03431); test: qHTS for PTHR1 Agonists: Optimization Screen against the NCGC LOPAC library (AID 1347079);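 further: GloSensor cAMP luminescence in HEK-293 GP2 cells expressing human PTHR1 with IBMX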
# Outline: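 Agonist readout: GloSensor cAMP luminescence, read after 15 min at room temperature. HEK-293-derived GP2 line carries PTHR1; compounds tested as a titration for 1 hr at 37C in presence of IBMX. M-PTH (1-15) served as control.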
# [11] = qHTS of pediatric cancer cell lines to identify multiple opportunities for drug repurposing: Primary screen for TC32 cells (AID 1347089); further: nearly all actives have a fitted effect of over 60% in size
# Outline: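 Measured quantity: luminescence from CellTiter-Glo, reflecting metabolically active TC32 cells following 48 h of compound. Curves came straight from multi-point titrations, with 8 or 11 points in primary and 11 in confirmatory screening.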
# [12] = qHTS of pediatric cancer cell lines to identify multiple opportunities for drug repurposing: Primary screen for DAOY cells (AID 1347090); further: series mostly up to about 46 µM; nearly all actives have a fitted effect of over 55% in size
# Outline: (§1)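 Eight- or eleven-point concentration series, 48 h treatment at 37 degrees C in growth media; readout CellTiter-Glo luminescence. Potency and efficacy were taken from the concentration-response curves.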
# [13] = qHTS of pediatric cancer cell lines to identify multiple opportunities for drug repurposing: Primary screen for SJ-GBM2 cells (AID 1347091)
# Outline: as §1
# [14] = qHTS of pediatric cancer cell lines to identify multiple opportunities for drug repurposing: Primary screen for A673 cells (AID 1347092); further: nearly all actives have a fitted effect of over 45% in size
# Outline: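 Cells are plated, rested 5 h, dosed by pintool, incubated 48 h, then lysed with CellTiter-Glo and read by luminescence. DMSO is the neutral control; bortezomib at 2.3 uM final is the positive control.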
# [15] = qHTS of pediatric cancer cell lines to identify multiple opportunities for drug repurposing: Primary screen for SK-N-MC cells (AID 1347093); further: series mostly up to about 46 µM
# Outline: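 Metabolically active cells were quantified by ATP-dependent luminescence (CellTiter-Glo, 15 min at room temperature) following 48 h treatment. Cells had been plated at 500-1,000 per well and settled for 5 h beforehand.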
# [16] = qHTS of pediatric cancer cell lines to identify multiple opportunities for drug repurposing: Primary screen for BT-37 cells (AID 1347094); further: potency means the concentration at half of the fitted maximal effect
# Outline: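 Quantitative HTS format: each compound titrated (MIPE 11 points from 0.78 nM, NPC 8 points from 0.59 nM) onto cells plated 5 hours earlier. After 48 h at 37 degrees C, CellTiter-Glo luminescence was recorded.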
# T1 sequence (P78324 whole entry, looked up): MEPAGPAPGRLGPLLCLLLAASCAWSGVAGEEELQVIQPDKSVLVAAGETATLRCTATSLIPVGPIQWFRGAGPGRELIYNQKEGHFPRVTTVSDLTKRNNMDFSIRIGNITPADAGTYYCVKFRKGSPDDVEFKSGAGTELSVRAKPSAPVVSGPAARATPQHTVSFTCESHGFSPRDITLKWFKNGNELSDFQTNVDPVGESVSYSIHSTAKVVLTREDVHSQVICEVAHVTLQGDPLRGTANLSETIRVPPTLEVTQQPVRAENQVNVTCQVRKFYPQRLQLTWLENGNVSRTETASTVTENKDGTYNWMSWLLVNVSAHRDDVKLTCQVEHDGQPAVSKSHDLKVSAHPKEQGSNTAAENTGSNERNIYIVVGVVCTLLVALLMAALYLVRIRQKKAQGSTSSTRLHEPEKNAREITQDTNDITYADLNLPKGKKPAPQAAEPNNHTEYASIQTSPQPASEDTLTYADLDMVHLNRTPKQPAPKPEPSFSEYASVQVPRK
# T1 sequence (Q08722 whole entry, looked up): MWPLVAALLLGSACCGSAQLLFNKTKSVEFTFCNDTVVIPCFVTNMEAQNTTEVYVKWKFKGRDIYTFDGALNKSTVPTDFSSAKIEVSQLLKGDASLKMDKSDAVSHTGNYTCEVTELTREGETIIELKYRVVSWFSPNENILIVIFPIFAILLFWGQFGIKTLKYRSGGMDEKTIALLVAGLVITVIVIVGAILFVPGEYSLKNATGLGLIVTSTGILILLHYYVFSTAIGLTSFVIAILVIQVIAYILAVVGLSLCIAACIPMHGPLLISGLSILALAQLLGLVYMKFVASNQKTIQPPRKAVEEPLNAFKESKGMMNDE
# Sequence of Atrial natriuretic peptide receptor 1 (Homo sapiens) (P16066 whole entry, looked up): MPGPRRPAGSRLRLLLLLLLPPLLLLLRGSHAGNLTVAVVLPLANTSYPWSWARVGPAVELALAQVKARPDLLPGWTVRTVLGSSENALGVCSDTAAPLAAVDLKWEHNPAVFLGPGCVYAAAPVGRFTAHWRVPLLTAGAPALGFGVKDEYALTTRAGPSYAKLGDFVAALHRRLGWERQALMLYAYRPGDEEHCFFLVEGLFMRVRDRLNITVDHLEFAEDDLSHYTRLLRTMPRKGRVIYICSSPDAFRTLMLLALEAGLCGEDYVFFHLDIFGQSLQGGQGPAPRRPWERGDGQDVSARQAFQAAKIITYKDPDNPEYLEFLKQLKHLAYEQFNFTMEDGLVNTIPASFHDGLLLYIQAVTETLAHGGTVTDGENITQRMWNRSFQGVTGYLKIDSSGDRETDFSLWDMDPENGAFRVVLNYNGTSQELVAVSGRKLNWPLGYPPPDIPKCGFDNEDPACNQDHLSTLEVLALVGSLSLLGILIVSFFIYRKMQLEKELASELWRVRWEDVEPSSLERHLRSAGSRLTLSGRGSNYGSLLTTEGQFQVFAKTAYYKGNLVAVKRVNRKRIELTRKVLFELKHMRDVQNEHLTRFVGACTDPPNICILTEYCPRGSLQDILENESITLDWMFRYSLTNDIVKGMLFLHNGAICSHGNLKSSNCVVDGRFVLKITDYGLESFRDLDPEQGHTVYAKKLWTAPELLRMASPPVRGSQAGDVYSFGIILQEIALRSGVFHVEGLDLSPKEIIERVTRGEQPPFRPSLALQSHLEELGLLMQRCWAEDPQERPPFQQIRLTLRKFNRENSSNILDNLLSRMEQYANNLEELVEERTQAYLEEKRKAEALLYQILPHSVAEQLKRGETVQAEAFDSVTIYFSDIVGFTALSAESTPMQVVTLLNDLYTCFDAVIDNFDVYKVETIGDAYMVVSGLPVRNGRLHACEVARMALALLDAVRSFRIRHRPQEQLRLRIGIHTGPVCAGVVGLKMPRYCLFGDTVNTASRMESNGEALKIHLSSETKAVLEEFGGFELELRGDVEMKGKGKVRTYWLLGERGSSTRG
# Sequence of Atrial natriuretic peptide receptor 2 (Homo sapiens) (P20594 whole entry, looked up): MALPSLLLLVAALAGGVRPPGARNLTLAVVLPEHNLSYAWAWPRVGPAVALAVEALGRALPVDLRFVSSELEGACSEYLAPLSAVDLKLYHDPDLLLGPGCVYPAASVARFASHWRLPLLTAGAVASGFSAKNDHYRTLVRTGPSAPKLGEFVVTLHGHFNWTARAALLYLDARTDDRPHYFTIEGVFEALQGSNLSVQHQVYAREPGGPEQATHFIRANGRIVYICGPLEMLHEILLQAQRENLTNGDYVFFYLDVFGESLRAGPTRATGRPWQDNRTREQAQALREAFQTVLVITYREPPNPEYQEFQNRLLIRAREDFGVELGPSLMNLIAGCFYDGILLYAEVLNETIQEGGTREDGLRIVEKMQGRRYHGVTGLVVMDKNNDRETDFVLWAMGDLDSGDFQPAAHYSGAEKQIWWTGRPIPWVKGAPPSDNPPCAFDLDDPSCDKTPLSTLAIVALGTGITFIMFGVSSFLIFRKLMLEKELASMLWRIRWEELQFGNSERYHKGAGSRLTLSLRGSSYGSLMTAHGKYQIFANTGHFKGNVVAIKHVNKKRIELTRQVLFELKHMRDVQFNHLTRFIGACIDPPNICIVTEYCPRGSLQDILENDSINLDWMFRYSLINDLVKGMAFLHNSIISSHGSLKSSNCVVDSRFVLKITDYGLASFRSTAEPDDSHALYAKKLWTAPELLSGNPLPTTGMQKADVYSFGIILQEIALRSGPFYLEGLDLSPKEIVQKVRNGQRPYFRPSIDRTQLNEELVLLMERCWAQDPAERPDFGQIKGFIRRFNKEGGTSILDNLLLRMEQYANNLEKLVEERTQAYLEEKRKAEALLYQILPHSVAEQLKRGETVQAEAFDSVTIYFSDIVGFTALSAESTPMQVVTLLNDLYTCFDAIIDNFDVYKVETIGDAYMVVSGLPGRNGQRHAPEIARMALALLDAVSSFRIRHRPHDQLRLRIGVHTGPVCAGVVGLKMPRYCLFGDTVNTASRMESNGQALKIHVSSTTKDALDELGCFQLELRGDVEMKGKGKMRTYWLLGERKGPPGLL
# Sequence of Parathyroid hormone/parathyroid hormone-related peptide receptor (Homo sapiens) (Q03431 whole entry, looked up): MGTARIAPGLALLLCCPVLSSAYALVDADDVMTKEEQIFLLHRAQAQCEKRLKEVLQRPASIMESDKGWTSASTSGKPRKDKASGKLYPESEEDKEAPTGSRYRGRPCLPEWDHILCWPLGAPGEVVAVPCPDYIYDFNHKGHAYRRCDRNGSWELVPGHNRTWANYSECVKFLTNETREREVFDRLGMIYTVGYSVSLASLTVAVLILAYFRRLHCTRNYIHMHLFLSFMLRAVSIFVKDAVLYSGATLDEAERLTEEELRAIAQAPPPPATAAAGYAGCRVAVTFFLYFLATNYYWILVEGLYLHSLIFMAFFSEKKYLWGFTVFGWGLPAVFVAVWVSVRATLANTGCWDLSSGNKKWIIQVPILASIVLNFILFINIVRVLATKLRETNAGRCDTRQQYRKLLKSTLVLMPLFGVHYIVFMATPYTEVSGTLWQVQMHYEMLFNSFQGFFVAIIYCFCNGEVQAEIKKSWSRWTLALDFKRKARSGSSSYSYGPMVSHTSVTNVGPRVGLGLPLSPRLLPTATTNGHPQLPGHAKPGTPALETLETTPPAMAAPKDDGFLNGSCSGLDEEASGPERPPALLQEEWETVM
SMILES,Potency [1],Potency [2],Potency [3],Potency [4],Potency [5],outcome [6],outcome [7],outcome [8],Potency [9],outcome [10],Potency [11],Potency [12],Potency [13],Potency [14],Potency [15],Potency [16]
CCN(CC)CCNC(=O)c1ccc(NC(C)=O)cc1,inactive,inactive,inactive,inactive,inactive,inactive,inactive,inactive,inactive,inactive,inactive,inactive,inactive,inactive,inactive,inactive
CC(=O)[C@@]1(O)CC[C@H]2[C@@H]3CCC4=CC(=O)CC[C@]4(C)[C@H]3CC[C@@]21C,inactive,inactive,inactive,inactive,inactive,inactive,inactive,inactive,inactive,inactive,–,inactive,inactive,inactive,inactive,inactive
Cc1nnc(SCC2=C(C(=O)O)N3C(=O)[C@@H](NC(=O)Cn4cnnn4)[C@H]3SC2)s1,inactive,inactive,inactive,inactive,inactive,inactive,inactive,inactive,inactive,inactive,inactive,inactive,inactive,inactive,inactive,inactive
CC(C)[N+](C)(CCOC(=O)C1c2ccccc2Oc2ccccc21)C(C)C,inactive,inactive,inactive,inactive,inactive,inactive,inactive,inactive,inactive,inactive,inactive,inactive,inactive,inactive,inactive,inactive
CCCCCN(CCCCC)C(=O)C(CCC(=O)O)NC(=O)c1ccc(Cl)c(Cl)c1 (centres undefined),inactive,inactive,inactive,inactive,inactive,inactive,inactive,inactive,inactive,inactive,inactive,inactive,inactive,inactive,–,inactive
NS(=O)(=O)c1cc2c(cc1Cl)NC(C1CC3C=CC1C3)NS2(=O)=O (centres undefined),inactive,inactive,inactive,inactive,inactive,inactive,inactive,–,inactive,inactive,inactive,inactive,inactive,inactive,inactive,inactive
NC1=NCC2c3ccccc3Cc3ccccc3N12 (centres undefined),inactive,inactive,inactive,inactive,inactive,inactive,–,inactive,inactive,inactive,inactive,inactive,inactive,inactive,–,inactive
CC(=O)OC(C)C[N+](C)(C)C (centres undefined),inactive,inactive,inactive,inactive,inactive,inactive,inactive,inactive,inactive,inactive,–,inactive,inactive,inactive,–,inactive
COc1cc(Cc2cnc(N)nc2N)cc(OC)c1OC,inactive,inactive,inactive,inactive,inactive,inactive,inactive,inactive,inactive,inactive,–,inactive,inactive,inactive,–,inactive
C=CCc1ccccc1OCC(O)CNC(C)C (centres undefined),inactive,inactive,inactive,inactive,inactive,inactive,–,inactive,inactive,inactive,inactive,inactive,inactive,inactive,inactive,inactive
COC(=O)[C@H]1[C@H]2C[C@@H]3c4[nH]c5cc(OC)ccc5c4CCN3C[C@H]2C[C@@H](OC(=O)c2cc(OC)c(OC)c(OC)c2)[C@@H]1OC,inactive,inactive,inactive,inactive,inactive,inactive,inactive,–,–,inactive,–,–,inactive,–,–,inactive
N[C@@H](COP(=O)(O)O)C(=O)O,inactive,inactive,inactive,inactive,inactive,inactive,–,inactive,inactive,inactive,inactive,inactive,inactive,inactive,inactive,inactive
NC(=O)c1ncn([C@@H]2O[C@H](CO)[C@@H](O)[C@H]2O)c1O,inactive,inactive,inactive,inactive,inactive,inactive,–,inactive,inactive,inactive,–,inactive,inactive,inactive,inactive,inactive
CC(=O)OCC1=C(C(=O)O)N2C(=O)[C@@H](NC(=O)Cc3cccs3)[C@H]2SC1,inactive,inactive,inactive,inactive,inactive,inactive,inactive,inactive,inactive,inactive,–,inactive,inactive,inactive,inactive,inactive
C[C@@H](O)[C@H]1C(=O)N2C(C(=O)O)=C(SCCN=CN)C[C@H]12,inactive,inactive,inactive,inactive,inactive,inactive,–,inactive,inactive,inactive,inactive,inactive,inactive,inactive,inactive,inactive
O=c1[nH]c(=O)n([C@H]2C[C@H](O)[C@@H](CO)O2)cc1Br,inactive,inactive,inactive,inactive,inactive,inactive,inactive,inactive,inactive,inactive,–,inactive,inactive,inactive,inactive,inactive
CCN(CC)CC(=O)Nc1c(C)cccc1C,inactive,inactive,inactive,inactive,inactive,inactive,inactive,inactive,inactive,inactive,–,inactive,inactive,inactive,inactive,inactive

SMILES,Potency [1],Potency [2],Potency [3],Potency [4],Potency [5],outcome [6],outcome [7],outcome [8],Potency [9],outcome [10],Potency [11],Potency [12],Potency [13],Potency [14],Potency [15],Potency [16]
C[C@H](CS)C(=O)N1CCC[C@H]1C(=O)O,inactive,inactive,inactive,inactive,inactive,inactive,–,inactive,inactive,inactive,inactive,inactive,inactive,inactive,inactive,inactive
Cc1ccc(Cl)c(Nc2ccccc2C(=O)O)c1Cl,inactive,inactive,inactive,inactive,inactive,inactive,inactive,–,inactive,inactive,inactive,–,–,inactive,–,inactive
O=C1CC2(CCCC2)CC(=O)N1CCCCN1CCN(c2ncccn2)CC1,inactive,9.2 µM (active),inactive,inactive,inactive,inactive,–,inactive,inactive,inactive,inactive,inactive,inactive,inactive,inactive,inactive
CO[C@@]1(NC(=O)CSCC#N)C(=O)N2C(C(=O)O)=C(CSc3nnnn3C)CS[C@@H]21,inactive,inactive,inactive,inactive,inactive,inactive,–,inactive,inactive,inactive,inactive,inactive,inactive,inactive,–,inactive
O=C(O)CCCCCCCC(=O)O,inactive,inactive,inactive,inactive,inactive,inactive,–,inactive,inactive,inactive,–,inactive,inactive,inactive,inactive,inactive
C[N+](C)(C)CCOC(N)=O,inactive,inactive,inactive,inactive,inactive,inactive,inactive,inactive,inactive,inactive,–,inactive,inactive,inactive,inactive,inactive
Cc1nc2c([nH]1)c(=O)n(C)c(=O)n2Cc1ccco1,inactive,inactive,inactive,inactive,inactive,inactive,–,inactive,inactive,inactive,inactive,inactive,inactive,inactive,–,inactive
Cc1ccc(=O)n(-c2ccccc2)c1,inactive,inactive,inactive,inactive,inactive,inactive,–,inactive,inactive,inactive,–,inactive,inactive,inactive,inactive,inactive
CN=C(NC#N)NCCSCc1nc[nH]c1C,inactive,inactive,inactive,inactive,inactive,inactive,–,inactive,inactive,inactive,–,inactive,inactive,inactive,–,inactive
CCCN(CCC)CCc1cccc2c1CC(=O)N2,inactive,inactive,inactive,inactive,inactive,inactive,inactive,inactive,inactive,inactive,–,inactive,inactive,inactive,inactive,inactive
CCN1CCc2nc(N)oc2CC1,inactive,inactive,inactive,inactive,inactive,inactive,inactive,–,inactive,inactive,inactive,inactive,inactive,inactive,inactive,inactive
Cc1scc2c1N(C(=O)CN1CCN(C)CC1)c1ccccc1NC2=O,inactive,inactive,inactive,inactive,inactive,inactive,inactive,–,inactive,inactive,inactive,inactive,inactive,inactive,inactive,inactive
CCCC(C(=O)OCCN(CC)CC)(c1ccccc1)c1ccccc1,inactive,13 µM (active),inactive,inactive,10.4 µM (active),inactive,inactive,inactive,inactive,inactive,–,–,–,–,–,30.9 µM (active)
CN(C)[C@@H]1C(=O)C(C(N)=O)=C(O)[C@@]2(O)C(=O)C3=C(O)c4c(O)ccc(Cl)c4[C@@H](O)[C@H]3C[C@@H]12,inactive,inactive,inactive,inactive,inactive,inactive,inactive,–,–,inactive,inactive,inactive,inactive,inactive,inactive,inactive
CN1C(=O)CC[C@H]1c1cccnc1,inactive,inactive,inactive,inactive,inactive,inactive,inactive,inactive,inactive,inactive,–,inactive,inactive,inactive,inactive,inactive
Brc1c(NC2=NCCN2)ccc2nccnc12,inactive,inactive,inactive,inactive,inactive,inactive,inactive,–,inactive,inactive,–,inactive,inactive,inactive,inactive,inactive
NC(=O)c1cn(Cc2c(F)cccc2F)nn1,inactive,inactive,inactive,inactive,inactive,inactive,inactive,inactive,inactive,inactive,–,inactive,inactive,inactive,inactive,inactive
